# Results from PubChem BioAssay AID1347070 (National Center for Advancing Translational Sciences (NCATS), 2019).
# Hit rate of the full screen: of about 94,000 compounds, about 20 (0.02%) were called active. Inconclusive results (about 1%) are left out. Calls come from the whole dose curve; as a rule, active = well fitted activation curve with a large enough effect; inconclusive = small, poorly fitted or top-dose-only effect; inactive = flat fitted curve, though single readings scatter. These entries were drawn from the full list.
# Experiment: qHTS of alpha-syn Inhibitors: NCGC Sytravon Library Screen
# Conditions: S. cerevisiae alpha-synuclein toxicity rescue, BacTiter-Glo growth, 24 h; series mostly up to 46.1 µM
# Text: The goal of this project is to identify new chemical probes capable of reversing the toxicity associated with the Parkinson disease-related protein, alpha-synuclein. Compounds will be selected on their ability to restore growth in yeast cells expressing toxic levels of alpha-synuclein. These compounds will provide a complementary approach to deciphering the tangled mechanisms of toxicity and protection that we have uncovered through genome-wide genetic screens and are beginning to uncover in a large-scale proteomics analysis with mass spectroscopy. To this end, a miniaturized assay was developed to be screened against the Molecular Libraries Small Molecule Repository (MLSMR) to discover alpha-synuclein inhibitors. […] The phenotype of interest will be that of an Activator and this screen is run against the NCGC Sytravon Library collection. NIH Chemical Genomics Center [NCGC] NIH Molecular Libraries Probe Centers Network [MLPCN] MLPCN Grant: NS060957 Assay Submitter (PI): Susan Lindquist, Whitehead Institute/MIT
# Dispense 2.5 microL yeast galactose medium per 1536-well plate, pin compound, dispense 2.5 microL alpha-synuclein expressing yeast in galactose medium at OD600=0.02 (pregrown in raffinose medium to mid-log phase) per well, incubate for 24 hr at 30 deg C, and cell growth will be measured using 5 microL of Bactiter/Glo reagent to entire plate and read using Luminescence Protocol in ViewLux.
row,SMILES,outcome
1,COc1cc(CNC2CCCC2)c(Br)cc1OCc1ccccc1,inactive
2,Cc1ccc(C(=O)N[C@H](C(=O)N2CCN(c3ncccn3)CC2)C(C)C)cc1,inactive
3,Cc1nnc(SC(C(=O)c2ccccc2)c2ccccc2)[nH]c1=O (centres undefined),inactive
4,CCOC(=O)C1=C(CC)OC(N)=C(C#N)C1c1ccc(F)cc1F (centres undefined),inactive
5,COc1ccc(NC(=O)C2=C(C)NC(=O)NC2c2ccccc2[N+](=O)[O-])cc1 (centres undefined),inactive
6,NC(=O)CCN1CCN(S(=O)(=O)/C=C/c2ccccc2)CC1,inactive
7,COc1ccccc1N1CCN(CC(=O)NCCc2ccc(S(N)(=O)=O)cc2)CC1,inactive
8,O=C(O)Cc1csc(-c2cccc(Oc3ccccc3)c2)n1,inactive
9,O=C(CN1CCCCCC1)NCCN1C(=O)S/C(=C\c2ccccc2Cl)C1=O,inactive
10,CCOC(=O)c1cnn2c(SC)ncnc12,inactive
11,CCCCN1C(=O)C(CC(=O)NCc2cccs2)CC(C(=O)N2CCOCC2)=C1C (centres undefined),inactive
12,OCCC#Cc1ccc(CN2CCN(Cc3ccsc3)C(CCO)C2)cc1 (centres undefined),inactive
13,CCC(CC)C(=O)Nc1c2c(nn1-c1ccc(C)cc1)CS(=O)(=O)C2,inactive
14,Cc1cccc(NC(=O)CCn2c(=O)oc3ccccc32)c1,inactive
15,CCCCN(C(=O)CSCc1ccc(C)cc1)c1c(N)n(Cc2ccccc2)c(=O)[nH]c1=O,inactive
16,O=C(CN1CCCSc2ccccc21)N1CCN(S(=O)(=O)c2ccccc2)CC1,inactive
17,O=C(C1CCCO1)N1CCN(C(=O)C23CC4CC(CC(C4)C2)C3)CC1 (centres undefined),inactive
18,CCOC(=O)C(C(=O)c1ccccc1)C(c1ccccc1)c1nccc2ccccc12 (centres undefined),inactive
19,COc1cccc(N2CC(C(=O)NCc3n[nH]c(=O)c4ccccc34)CC2=O)c1 (centres undefined),inactive
20,CCCCS(=O)c1snnc1C (centres undefined),inactive
21,Cc1ccc(NC(=O)NC(=O)N(C2CCCCC2)S(=O)(=O)c2ccccc2)cc1,inactive
22,O=C(Nc1ccccc1C(=O)N1CCOCC1)c1ccc(CSc2ccccc2)cc1,inactive
23,CCN(CC)C(=O)C1=C(C)N(Cc2ccc(OC)cc2)C(=O)C(CC(=O)NCCCCc2ccccc2)C1 (centres undefined),inactive
24,CN(C)CCOCCOc1ccc(Cl)c2ccccc12,inactive
25,O=C(Nc1cccc([N+](=O)[O-])c1)Nc1ccc(Cl)cn1,inactive
26,O=C(NCC(F)(F)F)c1ccc(S(=O)(=O)NCCc2ccc3c(c2)OCCO3)cc1,inactive
27,CC(=O)c1cnc(SCC(=O)O)nc1C,inactive
28,CN(C(=O)COC(=O)c1ccc(Br)o1)c1c(N)n(Cc2ccccc2)c(=O)[nH]c1=O,inactive
29,COc1ccc(CNC(=O)C2CCN(S(=O)(=O)c3ccc(SC)cc3)CC2)cc1,inactive
